In PubChem BioAssay AID1347147 (National Center for Advancing Translational Sciences (NCATS), 2019):
Inconclusive results are not listed. A number with no mark means an inactive call. Active and inactive are the calls of the source. The call rests on the fitted dose curve; in most records, active means well fitted inhibition curve with a large enough effect; inconclusive means small, poorly fitted or top-dose-only effect; inactive means no such curve, though single readings can be large or run the other way.

These compounds were tested against N-terminal Xaa-Pro-Lys N-methyltransferase 1 (Homo sapiens) (UniProt Q9BV86) (assay: qHTS Assay for Inhibitors of N-terminal methyltransferase 1 (NTMT1): MTaseGlo Confirmatory Screen, Round 2). Conditions: NTMT1 enzyme, MTase-Glo SAH luminescence; series mostly up to 57.4 µM; activity change, negative = inhibition: at the top concentration.
Summary of the method: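 NTMT1 (125 nM) with 100 µM SAM was preincubated ~15 min with compound, then 1 µM SPKRIA peptide was added for 30 min at RT. SAH was detected by MTase-Glo luminescence, normalized to no-enzyme and DMSO controls, and fitted to a 4-parameter Hill equation.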
Potency means the concentration at half of the fitted maximal effect.
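Wherever activity change, negative = inhibition is given: plate controls were DMSO for no effect and no enzyme control for full effect.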

Chain of N-terminal Xaa-Pro-Lys N-methyltransferase 1 (Homo sapiens) (Q9BV86 whole entry, looked up): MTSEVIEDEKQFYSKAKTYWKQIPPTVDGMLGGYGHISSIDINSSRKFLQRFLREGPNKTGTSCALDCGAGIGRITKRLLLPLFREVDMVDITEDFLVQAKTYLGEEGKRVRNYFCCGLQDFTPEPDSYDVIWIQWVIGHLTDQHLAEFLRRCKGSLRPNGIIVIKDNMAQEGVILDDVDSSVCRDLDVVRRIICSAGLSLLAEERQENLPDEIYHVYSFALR

Row | Compound | activity change, negative = inhibition | Potency
1 | OCCN1CCN(CCCN2c3ccccc3Sc3ccc(Cl)cc32)CC1 | -4.78% | 
2 | Nc1[nH]c(=O)nc2c1ncn2C1OC(CO)C(O)C1O (configuration not stated) | -1.32% | 
3 | N#C/C(=C\c1ccc(O)c(O)c1)C(=O)NCCc1ccccc1 | -3.64% | 
4 | OCC1OC(n2cnc3c(NO)ncnc32)C(O)C1O (configuration not stated) | 272% | 
5 | Nc1ccnc2c1ncn2[C@@H]1O[C@H](CO)[C@@H](O)[C@H]1O |  | 10 µM (active)
6 | N.N.N.N.N.N.N.N.N.N.N.N.N.N.O.O.[Ru+4].[Ru+5].[Ru+5] |  | 31.6 µM (active)
7 | COc1cc(CNC(=O)CCCCCCC(C)C)ccc1O | 2.83% | 
8 | O=C1c2c(O)ccc(O)c2C(=O)c2c(NCCNCCO)ccc(NCCNCCO)c21 |  | 31.6 µM (active)
9 | CC[n+]1c(/C=C/C=C2/N(C)c3ccccc3C2(C)C)sc2ccccc21 |  | 14.1 µM (active)
10 | O=c1c(O)c(-c2ccc(O)c(O)c2)oc2cc(O)cc(O)c12 |  | inactive
11 | OCC1OC(n2cnc3c(=S)nc[nH]c32)C(O)C1O (configuration not stated) | 10.4% | 
12 | NS(=O)(=O)c1cccc2c1c([N+](=O)[O-])cc1nc(O)c(O)nc12 | -14.9% | 
13 | O=C1Nc2ccc(I)cc2/C1=C/c1cc(Br)c(O)c(Br)c1 |  | 8.91 µM (active)
14 | Cc1cccc(C2CN(C)CCc3c2cc(O)c(O)c3Cl)c1 (configuration not stated) | 0.658% | 
15 | CC#C[C@]1(O)CC[C@H]2[C@@H]3CCC4=CC(=O)CCC4=C3[C@@H](c3ccc(N(C)C)cc3)C[C@@]21C | -10.1% | 
16 | Brc1c(Br)c(Br)c2[nH]cnc2c1Br | 0.36% | 
17 | O=Nc1ccc2oc(=O)ccc2c1 | -21.6% | 
18 | Oc1ccc(O)cc1 | -20.8% | 
19 | COc1cc(/C=C(\C#N)C(=O)c2ccc(O)c(O)c2)cc(I)c1O | -22.8% | 

Row | Compound | activity change, negative = inhibition | Potency
20 | C/C(=C\CNc1ncnc2c1ncn2[C@@H]1O[C@H](CO)[C@@H](O)[C@H]1O)CO | 54.8% | 
21 | N#C/C(=C\c1ccc(O)c(O)c1)C(=O)NCCCNC(=O)/C(C#N)=C/c1ccc(O)c(O)c1 |  | 7.94 µM (active)
22 | CN1Cc2sccc2C(c2ccc(O)c(O)c2)C1 (configuration not stated) | -1.5% | 
23 | O=C1NC(=O)C(c2ccccc2[N+](=O)[O-])=C1Nc1ccc(O)c(Cl)c1 | -16.3% | 
24 | CN(C)[C@@H]1C(=O)C(C(N)=O)=C(O)[C@@]2(O)C(=O)C3=C(O)c4c(O)ccc(Cl)c4[C@@H](O)[C@H]3C[C@@H]12 | -18.8% | 
25 | Oc1cc(O)c2c(c1)O[C@H](c1ccc(O)c(O)c1)[C@@H](O)C2 | 0.317% | 
26 | CN(C)CCCN1c2ccccc2Sc2ccc(Cl)cc21 | -9.4% | 
27 | N.N.O=C(O)C1(C(=O)O)CCC1.[Pt] | -15.5% | 
28 | Nc1ncnc2c1[nH]c(=S)n2C1OC(CO)C(O)C1O (configuration not stated) | 4.45% | 
29 | Cc1ccccc1CNc1ncnc2c1ncn2[C@@H]1O[C@H](CO)[C@@H](O)[C@H]1O | 16.9% | 
30 | CC(=O)c1ccc2c(c1)N(CCCN(C)C)c1ccccc1S2 |  | inactive
31 | O=[N+]([O-])c1ccc2c(c1)S(=O)(=O)C=C2 | 1.82% | 
32 | Nc1nc(=S)c2ncn([C@H]3O[C@@H](CO)[C@@H](O)[C@@H]3O)c2[nH]1 | 0.577% [at 28.7 µM] | 
33 | Clc1nccc2c1ccc1ccccc12 | -14.2% | 
34 | CCC(=O)c1ccc2c(c1)N(CCCN(C)C)c1ccccc1S2 | -9.82% | 
35 | Brc1c(NC2=NCCN2)ccc2nccnc12 | 0.203% | 
36 | O=C1NC(=O)C(=Cc2ccc(-c3ccc(F)cc3O)o2)S1 |  | 35.5 µM (active)
37 | O=[N+]([O-])c1ccc(-c2nc(-c3ccc(F)cc3)c(-c3ccncc3)[nH]2)cc1 | -3.2% | 
